Reference: PubChem BioAssay (EPA / NIEHS)
Activity calls are given as the source filed them. The calls were made as follows: active = hit-call score of the fitted dose curve at least 0.9, where 1 is the maximum; inactive = score below 0.9.

Assays:
[1] = ATG_GLI_CIS: Attagene CIS-FACTORIAL HepG2 Assay for human Zinc Finger Protein GLI1 (AID 2282945); conditions: HepG2, Attagene cis-factorial reporter mRNA, GLI element; actives raise or lower the signal
Procedure, shortened: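 HepG2 cells transiently transfected with cis-promoter multiplexed reporter units report endogenous transcription factor activity. After 24 h chemical exposure, reporter mRNA was quantified by RT-PCR, 6-FAM labelling, HpaI digestion and capillary electrophoresis, with bidirectional fitting against DMSO.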

[2] = ATG_GRE_CIS: Attagene CIS-FACTORIAL HepG2 Assay for human Glucocorticoid Response Elements (GRE) (AID 2282947); conditions: HepG2 GRE cis-reporter, Attagene multiplex mRNA; actives raise or lower the signal
Procedure, shortened: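 HepG2 cells transiently transfected with multiple cis-promoter reporter units measure endogenous TF activity; 24 h compound exposure. Reporter mRNA quantified by RT-PCR, FAM labelling, HpaI digestion and capillary electrophoresis; bidirectional fit vs DMSO baseline.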

[3] = ATG_ISRE_CIS: Attagene CIS-FACTORIAL HepG2 Assay for human Interferon Regulatory Factor 1 (IRF1) binding to an Interferon-Stimulated Response Element (ISRE) (AID 2282948); conditions: HepG2 ISRE cis-reporter (Attagene), mRNA transcription readout; actives raise or lower the signal
Procedure, shortened: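 Cell-based cis-reporter assay; HepG2; 24 h exposure; reporter mRNA by RT-PCR plus capillary electrophoresis fluorescence; activity in either direction scored relative to DMSO.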

[4] = ATG_M_32_CIS: Attagene CIS-FACTORIAL HepG2 Assay for M32 Transcription Factor (Internal Marker) (AID 2282949); conditions: HepG2 Attagene cis-factorial M32 reporter, mRNA; actives raise or lower the signal;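 also: background control marker of the multiplexed CIS panel rather than a real target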
Procedure, shortened: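 Internal background marker read-out: RT-PCR/capillary electrophoresis fluorescence of reporter transcripts from transiently transfected HepG2 cells after 24 h chemical exposure. Activity fitted bidirectionally relative to DMSO negative control.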

[5] = ATG_M_06_CIS: Attagene CIS-FACTORIAL HepG2 Assay for M06 Transcription Factor (Internal Marker) (AID 2282950); conditions: HepG2 Attagene CIS-FACTORIAL M06 internal marker reporter; actives raise or lower the signal
Procedure, shortened: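 Terse: HepG2, transient MRTU transfection (FuGene 6), 24 h dosing; total RNA, oligo(dT) RT, PCR, FAM label, HpaI cut, capillary electrophoresis; bidirectional fit vs DMSO baseline; background-control endpoint.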

[6] = biological target: Hypoxia-inducible factor 1-alpha (Homo sapiens) (UniProt Q16665); test: ATG_HIF1a_CIS: Attagene CIS-FACTORIAL HepG2 Assay for human Hypoxia Inducible Factor 1 (HIF1A) (AID 2282951); conditions: HepG2 Attagene cis-factorial HIF1a reporter transcription; actives raise or lower the signal
Chain of Hypoxia-inducible factor 1-alpha (Homo sapiens) (Q16665 whole entry, looked up): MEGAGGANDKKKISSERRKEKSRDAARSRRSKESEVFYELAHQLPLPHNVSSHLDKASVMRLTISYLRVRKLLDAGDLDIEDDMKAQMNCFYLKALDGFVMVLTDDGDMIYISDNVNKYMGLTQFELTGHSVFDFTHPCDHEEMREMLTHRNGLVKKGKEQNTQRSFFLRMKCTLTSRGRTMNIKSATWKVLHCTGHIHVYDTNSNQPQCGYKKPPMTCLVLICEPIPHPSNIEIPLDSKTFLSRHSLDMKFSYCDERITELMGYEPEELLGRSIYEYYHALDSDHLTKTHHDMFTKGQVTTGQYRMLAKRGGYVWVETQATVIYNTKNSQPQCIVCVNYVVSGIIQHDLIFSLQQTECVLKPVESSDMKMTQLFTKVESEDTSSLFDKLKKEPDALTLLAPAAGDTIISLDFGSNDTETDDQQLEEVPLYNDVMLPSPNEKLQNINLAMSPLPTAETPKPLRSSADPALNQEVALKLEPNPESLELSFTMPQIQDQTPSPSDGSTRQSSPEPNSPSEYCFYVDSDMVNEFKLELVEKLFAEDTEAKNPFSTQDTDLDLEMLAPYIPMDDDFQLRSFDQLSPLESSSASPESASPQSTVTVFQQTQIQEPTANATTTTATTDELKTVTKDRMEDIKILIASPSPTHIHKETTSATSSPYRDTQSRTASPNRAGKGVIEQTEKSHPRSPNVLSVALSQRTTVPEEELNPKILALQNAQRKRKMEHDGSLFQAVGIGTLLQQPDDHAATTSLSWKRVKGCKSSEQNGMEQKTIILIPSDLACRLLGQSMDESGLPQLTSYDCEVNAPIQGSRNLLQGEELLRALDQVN
Procedure, shortened: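 HepG2 cells transiently transfected with multiple cis-regulated reporter transcription units measure endogenous transcription factor activity. After 24 h exposure, reporter mRNA is quantified by RT-PCR with 6-FAM labelling, HpaI digestion and capillary electrophoresis. Bidirectional fitting against DMSO.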

[7] = biological target: Hepatocyte nuclear factor 6 (Homo sapiens) (UniProt Q9UBC0); test: ATG_HNF6_CIS: Attagene CIS-FACTORIAL HepG2 Assay for human Hepatocyte Nuclear Factor 6 (HNF6) (AID 2282952); conditions: HepG2 Attagene cis-factorial HNF6 reporter transcription; actives raise or lower the signal
Chain of Hepatocyte nuclear factor 6 (Homo sapiens) (Q9UBC0 whole entry, looked up): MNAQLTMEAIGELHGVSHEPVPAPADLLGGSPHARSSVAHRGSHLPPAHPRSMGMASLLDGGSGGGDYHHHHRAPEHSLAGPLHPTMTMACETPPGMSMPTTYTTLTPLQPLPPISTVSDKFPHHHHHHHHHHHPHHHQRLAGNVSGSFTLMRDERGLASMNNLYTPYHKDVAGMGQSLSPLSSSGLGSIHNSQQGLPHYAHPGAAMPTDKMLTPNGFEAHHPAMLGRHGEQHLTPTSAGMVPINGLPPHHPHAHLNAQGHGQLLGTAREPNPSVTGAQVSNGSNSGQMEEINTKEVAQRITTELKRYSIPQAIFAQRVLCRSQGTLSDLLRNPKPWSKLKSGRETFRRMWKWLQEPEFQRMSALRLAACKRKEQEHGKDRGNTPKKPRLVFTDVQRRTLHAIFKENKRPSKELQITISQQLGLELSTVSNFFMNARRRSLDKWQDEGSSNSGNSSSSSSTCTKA
Procedure, shortened: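 HepG2 cells transiently transfected with cis-element-driven multiple reporter transcription units, dosed 24 h; reporter mRNA quantified by RT-PCR, FAM primer extension, HpaI digestion and capillary electrophoresis; bidirectional fit versus DMSO baseline.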

[8] = biological target: Heat shock factor protein 1 (Homo sapiens) (UniProt Q00613); test: ATG_HSE_CIS: Attagene CIS-FACTORIAL HepG2 Assay for human Heat Shock Transcription Factor 1 (HSE) (AID 2282953); conditions: HepG2 HSE cis-reporter, Attagene RNA transcription; actives raise or lower the signal
Chain of Heat shock factor protein 1 (Homo sapiens) (Q00613 whole entry, looked up, the tested form may be a part): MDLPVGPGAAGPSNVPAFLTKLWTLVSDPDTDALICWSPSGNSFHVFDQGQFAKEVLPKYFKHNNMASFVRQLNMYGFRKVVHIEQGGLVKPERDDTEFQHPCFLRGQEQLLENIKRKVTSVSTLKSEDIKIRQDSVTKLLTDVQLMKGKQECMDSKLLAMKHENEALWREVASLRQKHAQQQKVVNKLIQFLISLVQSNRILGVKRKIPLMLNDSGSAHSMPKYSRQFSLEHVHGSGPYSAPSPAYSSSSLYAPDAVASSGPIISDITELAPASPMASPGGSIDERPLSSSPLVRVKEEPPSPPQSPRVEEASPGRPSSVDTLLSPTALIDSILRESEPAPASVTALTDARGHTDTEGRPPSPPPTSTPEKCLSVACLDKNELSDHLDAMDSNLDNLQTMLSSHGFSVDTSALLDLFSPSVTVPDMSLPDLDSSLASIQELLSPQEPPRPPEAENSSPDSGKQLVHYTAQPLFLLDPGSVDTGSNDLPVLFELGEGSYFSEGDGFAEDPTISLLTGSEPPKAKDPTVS
Procedure, shortened: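 Read-out: fluorescence of reporter-specific RT-PCR fragments separated by capillary electrophoresis. HepG2 carrying transfected cis-element reporter units; 24 h dosing; activity fitted in both directions relative to DMSO baseline.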

[9] = ATG_MRE_CIS: Attagene CIS-FACTORIAL HepG2 Assay for human Metal Responsive Element (MRE) (AID 2282954); conditions: HepG2 MRE cis-reporter transcription, Attagene multiplex; actives raise or lower the signal
Procedure, shortened: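 HepG2 cells transiently transfected with multiple cis-element reporter units measure endogenous MTF1-driven transcription. After 24 h compound exposure, reporter mRNA is quantified by RT-PCR with 6-FAM labelling, HpaI digestion and capillary electrophoresis; bidirectional fits versus DMSO.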

[10] = ATG_PBREM_CIS: Attagene CIS-FACTORIAL HepG2 Assay for human Phenobarbital-responsive Enhancer Module (PBREM) (AID 2282955); conditions: HepG2 PBREM cis-reporter, Attagene multiplexed transcription; actives raise or lower the signal
Procedure, shortened: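 HepG2 cells transiently transfected with multiple cis-regulated reporter units measure endogenous transcription factor activity; 24 h compound exposure. Reporter mRNA quantified by RT-PCR, fluorescent labelling, HpaI digestion and capillary electrophoresis; bidirectional fit versus DMSO.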

[11] = biological target: Paired box protein Pax-6 (Homo sapiens) (UniProt P26367); test: ATG_Pax6_CIS: Attagene CIS-FACTORIAL HepG2 Assay for human Paired Box 6 (PAX6) (AID 2282956); conditions: HepG2 CIS-FACTORIAL PAX6 reporter transcription, RNA readout; actives raise or lower the signal
Chain of Paired box protein Pax-6 (Homo sapiens) (P26367 whole entry, looked up): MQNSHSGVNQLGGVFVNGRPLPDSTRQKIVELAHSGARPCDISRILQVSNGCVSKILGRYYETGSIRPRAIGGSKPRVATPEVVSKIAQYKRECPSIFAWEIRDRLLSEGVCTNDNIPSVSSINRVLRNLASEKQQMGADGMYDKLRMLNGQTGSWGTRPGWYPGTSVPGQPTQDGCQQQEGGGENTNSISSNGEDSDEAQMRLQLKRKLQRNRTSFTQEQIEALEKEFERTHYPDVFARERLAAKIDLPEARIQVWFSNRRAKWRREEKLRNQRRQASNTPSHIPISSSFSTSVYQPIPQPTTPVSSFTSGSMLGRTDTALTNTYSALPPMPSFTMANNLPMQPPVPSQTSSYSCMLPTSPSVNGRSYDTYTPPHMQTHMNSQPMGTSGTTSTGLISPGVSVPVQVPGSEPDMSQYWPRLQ
Procedure, shortened: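 Multiplexed cis-reporter HepG2 system; 24 h treatment; reporter mRNA read by RT-PCR/CE fluorescence; bidirectional fit vs DMSO.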

[12] = ATG_PXRE_CIS: Attagene CIS-FACTORIAL HepG2 Assay for human Pregnane X Receptor Element (PXRE) (AID 2282957); conditions: HepG2 Attagene CIS-FACTORIAL PXRE reporter, mRNA; actives raise or lower the signal
Procedure, shortened: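 HepG2 cells transiently transfected with cis-regulated multiple reporter transcription units; endogenous factor activity measured as reporter mRNA 24 h after dosing. RT-PCR, fluorescent primer extension, HpaI digestion, capillary electrophoresis; bidirectional fit versus DMSO baseline.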

[13] = ATG_PPRE_CIS: Attagene CIS-FACTORIAL HepG2 Assay for human Peroxisome Proliferator-activated Response Element (PPRE) (AID 2282958); conditions: HepG2 PPRE cis-element reporter, Attagene transcription factor profiling; actives raise or lower the signal
Procedure, shortened: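 HepG2 cells are transiently transfected with multiplexed cis-promoter reporter units to report endogenous PPAR activity. After 24 h dosing, reporter mRNA is read by RT-PCR and capillary electrophoresis. Fitting is bidirectional against DMSO.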

[14] = ATG_RORE_CIS: Attagene CIS-FACTORIAL HepG2 Assay for human RAR-related Orphan Receptor Element (RORE) (AID 2282959); conditions: HepG2 Attagene cis-factorial RORE reporter, mRNA; actives raise or lower the signal
Procedure, shortened: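 HepG2 cells carrying transiently transfected cis-regulated reporter units; RORE-driven reporter mRNA quantified 24 h post-dosing by RT-PCR, 6-FAM primer extension, HpaI digestion and capillary electrophoresis. Bidirectional fit versus DMSO.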

[15] = ATG_Sox_CIS: Attagene CIS-FACTORIAL HepG2 Assay for human SRY-box transcription factor (SOX) (AID 2282960); conditions: HepG2 Attagene cis-factorial SOX reporter, mRNA; actives raise or lower the signal
Procedure, shortened: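 HepG2 cells transiently transfected with multiple cis-regulated reporter units, then dosed for 24 h. Reporter mRNA quantified by RT-PCR, fluorescent labelling, HpaI digestion and capillary electrophoresis; bidirectional fit versus DMSO.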

[16] = biological target: Transcription factor Sp1 (Homo sapiens) (UniProt P08047); test: ATG_Sp1_CIS: Attagene CIS-FACTORIAL HepG2 Assay for human Specificity Protein 1 (Sp1) (AID 2282961); conditions: HepG2 Sp1 cis-reporter transcription, actives raise or lower the signal
Chain of Transcription factor Sp1 (Homo sapiens) (P08047 whole entry, looked up): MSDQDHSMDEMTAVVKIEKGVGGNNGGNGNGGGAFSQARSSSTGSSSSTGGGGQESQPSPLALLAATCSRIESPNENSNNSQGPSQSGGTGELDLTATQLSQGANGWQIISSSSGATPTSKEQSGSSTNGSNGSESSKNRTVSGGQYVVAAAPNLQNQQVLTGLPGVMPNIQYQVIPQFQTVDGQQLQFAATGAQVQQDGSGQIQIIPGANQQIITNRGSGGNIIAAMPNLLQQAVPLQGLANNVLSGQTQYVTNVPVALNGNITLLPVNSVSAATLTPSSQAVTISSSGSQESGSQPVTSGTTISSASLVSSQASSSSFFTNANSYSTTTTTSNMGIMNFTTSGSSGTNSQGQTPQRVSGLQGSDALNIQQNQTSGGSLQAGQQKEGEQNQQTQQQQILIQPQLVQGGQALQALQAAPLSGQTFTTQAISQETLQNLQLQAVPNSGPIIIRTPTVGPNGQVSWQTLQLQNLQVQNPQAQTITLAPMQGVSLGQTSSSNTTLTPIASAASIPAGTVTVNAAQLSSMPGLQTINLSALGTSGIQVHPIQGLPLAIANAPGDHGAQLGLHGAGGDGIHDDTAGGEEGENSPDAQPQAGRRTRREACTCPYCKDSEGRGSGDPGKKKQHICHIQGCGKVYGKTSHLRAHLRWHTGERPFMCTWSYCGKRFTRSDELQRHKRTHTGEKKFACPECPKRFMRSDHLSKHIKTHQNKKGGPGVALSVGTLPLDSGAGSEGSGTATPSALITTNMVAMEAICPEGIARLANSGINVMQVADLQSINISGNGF
Procedure, shortened: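 HepG2 cells transiently transfected with multiplexed cis-regulated reporter constructs, chemical exposure 24 h. Reporter mRNA quantified by RT-PCR with capillary electrophoresis; bidirectional fit relative to DMSO.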

[17] = biological target: Signal transducer and activator of transcription 3 (Homo sapiens) (UniProt P40763); test: ATG_STAT3_CIS: Attagene CIS-FACTORIAL HepG2 Assay for human Signal Transducer and Activator of Transcription 3 (STAT3) (AID 2282963); conditions: HepG2, Attagene cis-factorial STAT3 reporter transcription; actives raise or lower the signal
Chain of Signal transducer and activator of transcription 3 (Homo sapiens) (P40763 whole entry, looked up): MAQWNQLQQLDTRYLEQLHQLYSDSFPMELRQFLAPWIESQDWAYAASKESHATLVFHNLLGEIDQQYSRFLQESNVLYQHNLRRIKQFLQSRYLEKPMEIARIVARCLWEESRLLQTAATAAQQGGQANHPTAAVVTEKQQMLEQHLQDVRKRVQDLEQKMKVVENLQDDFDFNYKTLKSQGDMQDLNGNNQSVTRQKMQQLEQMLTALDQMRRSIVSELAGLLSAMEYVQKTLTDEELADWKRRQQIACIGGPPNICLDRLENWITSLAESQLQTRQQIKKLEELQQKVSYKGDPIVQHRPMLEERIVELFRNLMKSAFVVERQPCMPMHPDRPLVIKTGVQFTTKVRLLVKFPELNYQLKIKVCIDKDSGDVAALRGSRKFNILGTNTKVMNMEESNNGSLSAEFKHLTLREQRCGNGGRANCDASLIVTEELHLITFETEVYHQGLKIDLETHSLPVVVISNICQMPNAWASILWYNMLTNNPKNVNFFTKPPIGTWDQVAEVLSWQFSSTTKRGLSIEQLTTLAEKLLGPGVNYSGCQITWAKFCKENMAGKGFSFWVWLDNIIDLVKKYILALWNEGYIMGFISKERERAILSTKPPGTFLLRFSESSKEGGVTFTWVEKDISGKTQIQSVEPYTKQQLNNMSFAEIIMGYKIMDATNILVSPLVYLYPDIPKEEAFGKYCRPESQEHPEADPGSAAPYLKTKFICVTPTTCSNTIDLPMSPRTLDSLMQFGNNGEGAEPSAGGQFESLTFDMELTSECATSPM
Procedure, shortened: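 HepG2 cells transiently transfected with cis-element-driven multiple reporter transcription units; after 24 h chemical exposure, reporter mRNA measured by RT-PCR, 6-FAM primer-extension labelling, HpaI digestion and capillary electrophoresis. Bidirectional fitting versus DMSO baseline.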

[18] = ATG_SREBP_CIS: Attagene CIS-FACTORIAL HepG2 Assay for human Sterol Regulatory Element Binding (SREBP) (AID 2282962); conditions: HepG2 Attagene cis-factorial SREBP reporter, mRNA; actives raise or lower the signal
Procedure, shortened: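 mRNA induction of transfected cis-promoter reporters in HepG2 cells, 24 h post-dose. Detection: RT-PCR with 6-FAM-labelled products, HpaI digest, capillary electrophoresis. DMSO served as negative control and baseline.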

[19] = ATG_TA_CIS: Attagene CIS-FACTORIAL HepG2 Assay for human TA Basal Promoter (AID 2282964); conditions: HepG2 Attagene CIS-factorial TA basal promoter reporter; actives raise or lower the signal
Procedure, shortened: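 Transfected HepG2, 24 h compound exposure; RNA → RT-PCR → FAM primer extension → HpaI cut → CE fluorescence. Gain/loss-of-signal fitted against DMSO negative control. Background-control readout.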

[20] = biological target: Bile acid receptor (Homo sapiens) (UniProt Q96RI1); test: ATG_IR1_CIS: Attagene CIS-FACTORIAL HepG2 Assay for human Nuclear Receptor Subfamily 1 Group H Member 4 (NR1H4), IR1 submotif (AID 2282946); conditions: IR1 reporter transcription, actives raise or lower the signal
Chain of Bile acid receptor (Homo sapiens) (Q96RI1 whole entry, looked up): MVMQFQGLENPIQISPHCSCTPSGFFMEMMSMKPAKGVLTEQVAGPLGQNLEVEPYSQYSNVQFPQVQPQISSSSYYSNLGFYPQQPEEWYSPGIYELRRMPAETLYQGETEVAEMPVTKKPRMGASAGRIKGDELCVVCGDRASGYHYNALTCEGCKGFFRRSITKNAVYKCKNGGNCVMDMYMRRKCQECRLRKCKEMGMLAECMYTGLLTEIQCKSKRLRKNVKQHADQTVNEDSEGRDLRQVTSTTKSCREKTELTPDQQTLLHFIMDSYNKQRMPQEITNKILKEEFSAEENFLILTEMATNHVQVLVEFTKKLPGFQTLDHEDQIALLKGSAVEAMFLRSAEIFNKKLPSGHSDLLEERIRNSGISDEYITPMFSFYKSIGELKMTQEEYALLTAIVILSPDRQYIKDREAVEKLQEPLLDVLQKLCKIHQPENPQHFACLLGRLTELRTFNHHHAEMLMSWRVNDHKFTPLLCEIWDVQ
Procedure, shortened: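 Transient MRTU transfection, HepG2; 24 h dosing; RNA → RT-PCR → 6-FAM primer extension → HpaI digest → capillary electrophoresis fluorescence. Gain/loss of signal fitted relative to DMSO.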

Measured: AC50

C=CC(=O)NCOCCCC
active: [12] 36.7 µM
not listed: [18] | [19] | [20]
inactive: all other assays above

CC(C)(O)Cc1ccccc1
not listed: [20]
inactive: all other assays above

Cc1ccc(C)c(OCCCC(C)(C)C(=O)O)c1
active: [12] 22.5 µM
not listed: [2] | [6] | [7] | [10] | [11] | [13]
inactive: all other assays above

O=C1c2ccccc2C(=O)c2cc(S(=O)(=O)O)ccc21
not listed: [16] | [20]
inactive: all other assays above
